LmPK inhibitor: blocks Leishmania mexicana pyruvate kinase activity; Q27686; purified LmPK, Kinase-Glo ATP luminescence, 1 h; Potency, µM (doses to about 57.5 µM), for inactives: at the top dose activity change, negative = inhibition, most hits filed as inhibitors; hit rate 0.37% among 290,000; AID 1721; also: potency is read from the fitted curve at half-maximal effect; % is scaled to controls: 0 for no effect and ±100 for the full control effect
Target sequence (Q27686 whole entry, looked up): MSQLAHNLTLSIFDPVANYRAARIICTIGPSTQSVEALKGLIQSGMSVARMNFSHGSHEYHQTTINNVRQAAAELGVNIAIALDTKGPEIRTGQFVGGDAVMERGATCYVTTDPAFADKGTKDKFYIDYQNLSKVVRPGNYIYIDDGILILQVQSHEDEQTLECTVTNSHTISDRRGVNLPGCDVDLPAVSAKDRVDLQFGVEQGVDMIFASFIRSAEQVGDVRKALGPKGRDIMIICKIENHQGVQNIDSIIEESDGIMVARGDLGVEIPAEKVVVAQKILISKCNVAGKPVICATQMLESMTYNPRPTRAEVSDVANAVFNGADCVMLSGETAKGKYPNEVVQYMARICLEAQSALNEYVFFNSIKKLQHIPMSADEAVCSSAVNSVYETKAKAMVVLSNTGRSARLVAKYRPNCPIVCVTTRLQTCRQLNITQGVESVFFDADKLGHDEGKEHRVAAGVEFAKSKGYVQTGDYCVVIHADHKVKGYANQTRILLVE
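Kinase-Glo luminescence read after 1 h RT reaction of 0.1 nM LmPK with 0.5 mM PEP and 0.1 mM ADP. Activity scaled between uninhibited and enzyme-free controls.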
Shiga inhibitor: blocks Shiga toxin action in Vero cells; Vero cells, Shiga toxin protein synthesis inhibition reporter; inhibition, % at 38.7 µM; hit rate 9.2% among 290,000; in the data active = inhibition mostly above about 28%, no sharp cut-off; inactive = mostly below about 43%; also: 0% is about no effect
CHX counter: counter-screen hit for Shiga toxin inhibitors, cycloheximide | cell reporter, cycloheximide protein synthesis inhibition counterscreen | max response, % | hit rate 12% among 300,000 | AID 2314; in the data active = max response mostly above about 13%, no sharp cut-off; inactive = mostly below about 14%; also: read at 38.3 µM for the half of the compounds with a filed dose; 0% is about no effect
RE007 growth inh: less growth of the S. pombe RE007 Vpr strain; S. pombe RE007 Vpr strain, BacTiter-Glo ATP luminescence, 24 h; Potency, µM (highest dose often 92.2 µM), for inactives: at the highest dose activity change, negative = less growth, usual class: inhibitors; hit rate 0.21% among 360,000; active = well fitted falling curve with a large enough effect; inconclusive = small, poorly fitted or top-dose-only effect; inactive = no such curve, though single readings can be large or run the other way; also: potency is read from the fitted curve at half-maximal effect; % is scaled to controls: 0 for no effect and ±100 for the full control effect; nearly all actives have a fitted effect of over 50% in size
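Fission yeast strain RE007, carrying one chromosomally integrated HIV-1 vpr copy, was seeded at OD 0.01 in PMG+AL medium with 23 nL pinned compound. After 24 h at 30 °C and 99% humidity, viability was read by BacTiter-Glo luminescence.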
Giardia FBPA inh: Giardia lamblia aldolase inhibition | A8B2U2 | purified Giardia FBPA | Potency, µM (top dose mostly 59.6 µM), for inactives: at the top dose activity, negative = inhibition, most hits filed as inhibitors | hit rate 0.71% among 290,000; also: potency is read from the fitted curve at half-maximal effect; % is scaled to controls: 0 for no effect and ±100 for the full control effect; nearly all actives have a fitted effect of over 55% in size
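40 nM FBPA preincubated 10 min at RT with compound (up to 57.5 uM final), then substrate plus GAPDH/TPI/NAD/arsenate coupling and diaphorase/resazurin added. Fluorescence read after 20 min at RT, 525/598 nm.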
Tb PYK inh: inhibitors of Trypanosoma brucei pyruvate kinase. Q57TT1. TbPYK enzyme, Kinase-Glo Plus ATP luminescence, 45 min. Potency, µM (highest dose often 76.8 µM), without a hit: top-dose activity, negative = inhibition, hits mostly inhibitors. hit rate 0.12% among 410,000. AID 624173; also: potency is read from the fitted curve at half-maximal effect; % is scaled to controls: 0 for no effect and ±100 for the full control effect; nearly all actives have a fitted effect of over 50% in size
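ADP (130 uM final) triggers the TbPYK reaction after compound addition; incubation is 45 min at room temperature. Kinase-Glo Plus is then added and luminescence imaged. Normalized data are fitted to concentration-effect curves.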
Active calls of the source: *; i = inactive; ? = inconclusive; . = not tested or not shown; + = active, no number; [ ] = remark or other dose. Shown is part of a subset that was picked to be rich in hits. Unless noted, calls follow the shape of the dose curve; as a rule, active = well fitted curve in the direction sought with a large enough effect; inconclusive = small, poorly fitted or top-dose-only effect, or another doubt; inactive = no such curve, though single readings can be large; an effect the other way counts as inactive or inconclusive.

SMILES	LmPK inhibitor	Shiga inhibitor	CHX counter	RE007 growth inh	Giardia FBPA inh	Tb PYK inh
C=CCOc1c(Br)cc(CNn2c(C)n[nH]c2=S)cc1OC	9.4%	-2.8	-0.8	2.7%	19.6%	?
CC(C)c1cc(C(=O)Nc2cc(Br)ccc2O)no1	0.5%	119.7*	35.8*	5.9%	-4.1%	-3.8%
CC1CCN(C(=O)CS(=O)(=O)Cc2ccccc2)CC1	-2.7%	77.1*	35.0*	-8.9%	1.8%	-4.1%
Cn1nccc1C(=O)N/N=C/c1cccnc1	-9.4%	58.9*	33.3*	-22.9%	-1.3%	-1.9%
Cc1ccc(C(c2nnnn2C2CCCC2)N2CCc3ccccc32)cc1 (stereo unspecified)	-0.4%	9.5	22.0*	.	-11.5%	-12.4%
Cc1occc1C(=O)Nc1sc2c(c1C(N)=O)CCC(C(C)(C)C)C2 (stereo unspecified)	5.9%	-4.2	-0.8	15.6%	4.7%	-2.7%
Cc1ccccc1-n1c(C)nnc1SCc1nc2ccccc2s1	-3.1%	91.4*	33.0*	-8.0%	4.3%	0.0%
Cc1cccc(CSc2nnc(-c3cnccn3)n2C)c1	0.8%	45.2*	17.4*	12.2%	3.6%	-0.9%
CN1CCC(=O)N([C@H](CSc2ccc(Br)cc2)c2ccccc2)CC1	2.2%	63.5*	25.0*	-0.7%	5.6%	1.0%
Cc1cc([N+](=O)[O-])ccc1NC(=O)c1csc(C)c1C	-2.5%	98.6*	63.4*	-3.5%	-15.3%	8.5%
O=C(O)c1cc(-c2ccc3ccccc3c2)nc2ccc(F)cc12	0.5%	30.0*	21.7*	-23.4%	-7.0%	6.1%
CC(=O)Nc1cc(-c2ccccc2CN(C)C)cn2c(-c3ccc(F)c(Cl)c3)cnc12	.	.	.	-4.6%	.	-2.6%
Cc1ccc([N+](=O)[O-])cc1NC(=O)c1ccc2c(c1)OCO2	-0.3%	67.5	0.9	-16.3%	-0.1%	0.2%
CC(=O)O[C@]1(C(C)=O)CC[C@@H]2[C@@H]3C=C(Cl)C4=CC(=O)[C@H]5C[C@@H]5[C@]4(C)[C@H]3CC[C@]21C	.	.	.	.	3.2%[21.7 µM]	.
COc1cc(SC)ccc1C(=O)Nc1ccc2ncccc2c1	-7.8%	30.4*	27.1*	0.1%	-11.0%	-2.8%
O=C(Nc1nc(=O)c2ccccc2s1)c1ccc(Cl)cc1	-3.2%	33.9	19.5*	17.2%	?	0.1%
CC(=O)Nc1ccc2c(c1)OCCOCCOc1cc(NC(C)=O)ccc1OCCOCCOCCO2	-6.7%	-12.8	-2.3	.	1.3%	.
CCCCCC[n+]1c(-c2ccc(Cl)cc2Cl)csc1Nc1ccccc1	-1.2%	-2.7	-6.1	-10.4%	2.5%	2.3%
CNC(=S)N(C1=NCC(c2ccc([N+](=O)[O-])cc2)S1)c1ccccc1 (stereo unspecified)	2.5%	55.5*	38.9*	2.0%	-11.3%	3.6%
O[C@@H]1CN(Cc2ccc(-n3cccn3)cc2)CC[C@H]1N1CCN(c2ccccc2F)CC1	9.4%	.	-1.1	-14.5%	4.3%	1.9%
O=C(CCC(=O)c1cccs1)c1cccs1	?	33.9*	40.3*	0.3%	4.7%	28.4%
CC(C)CN(C(=O)C1CCCO1)c1c(N)n(CC(C)C)c(=O)[nH]c1=O (stereo unspecified)	.	.	.	-7.8%	.	-2.2%
COc1ccccc1N(CC(=O)Nc1cc(S(=O)(=O)N(C)C)ccc1C)S(=O)(=O)c1cccs1	.	.	.	-7.5%	.	-0.4%
CN(C)S(=O)(=O)c1ccc(C(=O)OCCc2ccccc2)cc1	-4.5%	32.8	39.3*	2.5%	-5.4%	1.5%
Cc1ccc(NCCC(=O)c2ccc(Cl)cc2)cc1	0.5%	8.9	-2.8	8.4%	?	3.1%
SMILES	LmPK inhibitor	Shiga inhibitor	CHX counter	RE007 growth inh	Giardia FBPA inh	Tb PYK inh
CCNC(=O)CCCOc1ccc(Cl)cc1Cl	-0.7%	53.9*	28.8*	11.5%	3.9%	-3.5%
Cc1ccccc1OCC(=O)O/N=C(\N)c1ccncc1	-1.9%	98.6*	44.5*	6.1%	5.7%	-4.4%
COCC(=O)Nc1c(C(=O)Nc2ccc3c(c2)OCO3)oc2ccccc12	0.2%	10.5	6.7	0.2%	-1.8%	1.6%
Cc1cccc(CCn2c(=O)c3ccccc3n(Cc3ccccc3C)c2=O)c1	.	.	.	.	.	-2.3%
Cc1ccc(C(=O)Nc2ccccc2Cl)cc1	-19.7%	.	36.6*	-11.0%	10.3%	-5.0%
O=C(NCc1csc(-c2cccs2)n1)c1ccsc1	-4.0%	55.5*	22.3*	29.3%	5.3%	-4.3%
COc1cc(C(C)=O)ccc1OC(=O)N1CCOCC1	.	.	.	5.9%	.	-2.9%
Brc1ccc2nc(N3CCN(c4ccccc4)CC3)sc2c1	1.3%[11.5 µM]	155.7*	47.4*	-6.6%	2.2%	1.0%
NNC(=O)Cc1cccc2ccc(Cl)cc12	.	.	.	-1.7%	.	1.1%
c1ccc(COc2cccc(-c3cc4nc(NCCCn5ccnc5)ccn4n3)c2)cc1	.	.	.	-29.8%[18.4 µM]	.	9.2%
CCn1c(C(=O)NC2CCC(C)CC2)cc2sccc21 (stereo unspecified)	0.1%	73.4*	37.6*	2.4%	-15.6%	5.6%
CC1CCCC(NC(=O)CCS(=O)(=O)c2cc3c(cc2Cl)NC(=O)CO3)C1C (stereo unspecified)	0.3%	-3.3	-4.6	-1.0%	-2.6%	3.2%
CCOc1ccc(NC(=S)NCCCc2ccccc2)cc1	3.9%	19.3	-1.3	13.9%	2.6%	-4.6%
CC1(C(=O)Nc2cccc(Oc3ccccc3)c2)Cc2c(-c3ccc4c(c3)OCO4)ccnc2O1 (stereo unspecified)	.	.	.	0.9%[18.4 µM]	.	-6.2%
CC(=O)NC(=S)Nc1sc2c(c1C(N)=O)CCC(C)C2 (stereo unspecified)	2.4%	52.9*	53.7*	3.8%	-13.0%	-10.5%
COc1ccc(NC(=O)/C=C/c2ccc3c(c2)OCO3)cc1	-1.4%	78.0*	47.6*	2.3%	-13.1%	-2.5%
COc1ccc(NC(=O)C2C3CC/C=C\CCC32)cc1 (stereo unspecified)	3.8%	57.0*	23.7*	-2.5%	0.6%	-1.0%
COc1cccc2c1OCC(C(=O)OCc1cccnc1)=C2	-1.9%	15.1	14.8*	3.1%	4.6%	-0.7%
C=CCNC1=C2C[C@@H](C)C[C@H](OC)[C@H](O)[C@@H](C)/C=C(\C)[C@H](OC(N)=O)[C@@H](OC)/C=C/C=C(\C)C(=O)NC(=CC1=O)C2=O	.	i	-5.7	.	?	.
Cc1ccc(OCCn2c(C3CC(=O)N(Cc4ccc(F)cc4)C3)nc3ccccc32)c(C)c1 (stereo unspecified)	.	.	.	.	.	2.0%
COc1cccc(NC(=O)C2CCN(C(=O)[C@@H]3Cc4ccccc4CN3)CC2)c1	5.2%	11.8	38.2*	4.8%	.	0.0%
Cc1ccc2nc(C3CCCN(C(=S)Nc4cccc(C)c4C)C3)[nH]c2c1 (stereo unspecified)	-1.6%	19.4	1.8	-19.7%	-3.8%	-0.5%
COc1ccc(COC[C@H](C)[C@H](O[Si](C)(C)C)[C@@H](C)[C@H]2OC(=O)[C@H]2C)cc1	.	16.1	6.4	.	2.3%	.
CCOC(=O)c1ccc(NC(=O)C2CCCN(c3cnccn3)C2)cc1 (stereo unspecified)	-1.1%	34.0*	28.9*	-5.6%	-4.1%	-11.9%
Cc1ccc(S(=O)(=O)N2[C@@H](CO)CO[C@H]2CC(=O)c2ccc(F)cc2)cc1	.	.	.	4.0%	.	.
Cc1ccc(C(=O)N2CCC(N3CCC(C(=O)N4CCOCC4)CC3)CC2)cc1	.	.	.	4.3%	.	-1.5%
Cc1ccc(OCCNC(=O)c2ccc3c(c2)OCO3)cc1	-1.3%	65.6*	42.3*	12.4%	6.4%	-3.6%
O=C(CNc1cccc([N+](=O)[O-])c1)N/N=C/c1ccc([N+](=O)[O-])o1	-0.5%	-7.3	-0.9	-10.6%	-1.0%	-1.5%
